Laboratory results from the supplement of paper PMC11732987, “Enantioselective OTUD7B fragment discovery through chemoproteomics screening and high-throughput optimisation” (Communications Chemistry, 2025).
Values without a mark were called inactive.

compound: ClCC(=O)NC(C1CC1)C1CC1; test: log2 ratio of Biotin-Ahx-Ub-VS probe labelling (fragment/DMSO); higher = less target engagement (more negative = stronger competition), active = hit call of the paper (q ≤ 0.05, log2 ratio ≤ -1); conditions: compound concentration: 200 uM; treatment time: 3 h
Description: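 Competitive ABPP in HEK293T cell lysate. Lysates were treated with each chloroacetamide fragment at 200 µM for 3 h, then with Biotin-Ahx-Ub-VS (0.5 µM, 1 h), NeutrAvidin-enriched and analysed by diaPASEF LC-MS/MS. Protein LFQ was median-normalised; average log2 ratio is fragment/DMSO from an unpaired t-test (n=3 treated, n=44 DMSO). Hits: q ≤ 0.05, log2 ratio ≤ -1, unique peptides ≥ 2.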

UniProt P45974, sequence (P45974 whole entry): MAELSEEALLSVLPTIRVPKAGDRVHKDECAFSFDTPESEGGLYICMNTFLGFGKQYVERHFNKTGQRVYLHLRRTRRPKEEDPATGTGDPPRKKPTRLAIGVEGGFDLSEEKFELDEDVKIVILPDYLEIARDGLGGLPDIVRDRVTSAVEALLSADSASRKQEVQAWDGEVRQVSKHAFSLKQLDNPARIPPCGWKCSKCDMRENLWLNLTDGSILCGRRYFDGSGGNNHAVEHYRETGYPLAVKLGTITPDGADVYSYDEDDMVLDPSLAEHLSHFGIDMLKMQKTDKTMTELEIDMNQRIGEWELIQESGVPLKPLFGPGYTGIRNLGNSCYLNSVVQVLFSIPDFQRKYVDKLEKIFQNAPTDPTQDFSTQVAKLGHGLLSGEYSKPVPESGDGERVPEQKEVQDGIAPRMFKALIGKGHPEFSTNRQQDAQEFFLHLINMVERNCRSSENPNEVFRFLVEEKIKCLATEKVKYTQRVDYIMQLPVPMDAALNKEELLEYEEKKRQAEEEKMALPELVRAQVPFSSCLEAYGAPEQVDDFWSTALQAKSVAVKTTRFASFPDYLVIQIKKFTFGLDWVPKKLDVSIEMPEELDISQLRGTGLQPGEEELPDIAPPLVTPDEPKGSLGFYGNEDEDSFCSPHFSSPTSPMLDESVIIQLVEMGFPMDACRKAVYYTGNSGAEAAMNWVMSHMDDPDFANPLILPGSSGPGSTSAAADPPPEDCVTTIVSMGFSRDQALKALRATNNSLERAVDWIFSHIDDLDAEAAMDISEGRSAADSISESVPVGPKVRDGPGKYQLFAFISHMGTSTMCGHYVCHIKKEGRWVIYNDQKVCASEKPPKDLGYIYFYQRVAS
UniProt Q9Y4E8, sequence (Q9Y4E8 whole entry): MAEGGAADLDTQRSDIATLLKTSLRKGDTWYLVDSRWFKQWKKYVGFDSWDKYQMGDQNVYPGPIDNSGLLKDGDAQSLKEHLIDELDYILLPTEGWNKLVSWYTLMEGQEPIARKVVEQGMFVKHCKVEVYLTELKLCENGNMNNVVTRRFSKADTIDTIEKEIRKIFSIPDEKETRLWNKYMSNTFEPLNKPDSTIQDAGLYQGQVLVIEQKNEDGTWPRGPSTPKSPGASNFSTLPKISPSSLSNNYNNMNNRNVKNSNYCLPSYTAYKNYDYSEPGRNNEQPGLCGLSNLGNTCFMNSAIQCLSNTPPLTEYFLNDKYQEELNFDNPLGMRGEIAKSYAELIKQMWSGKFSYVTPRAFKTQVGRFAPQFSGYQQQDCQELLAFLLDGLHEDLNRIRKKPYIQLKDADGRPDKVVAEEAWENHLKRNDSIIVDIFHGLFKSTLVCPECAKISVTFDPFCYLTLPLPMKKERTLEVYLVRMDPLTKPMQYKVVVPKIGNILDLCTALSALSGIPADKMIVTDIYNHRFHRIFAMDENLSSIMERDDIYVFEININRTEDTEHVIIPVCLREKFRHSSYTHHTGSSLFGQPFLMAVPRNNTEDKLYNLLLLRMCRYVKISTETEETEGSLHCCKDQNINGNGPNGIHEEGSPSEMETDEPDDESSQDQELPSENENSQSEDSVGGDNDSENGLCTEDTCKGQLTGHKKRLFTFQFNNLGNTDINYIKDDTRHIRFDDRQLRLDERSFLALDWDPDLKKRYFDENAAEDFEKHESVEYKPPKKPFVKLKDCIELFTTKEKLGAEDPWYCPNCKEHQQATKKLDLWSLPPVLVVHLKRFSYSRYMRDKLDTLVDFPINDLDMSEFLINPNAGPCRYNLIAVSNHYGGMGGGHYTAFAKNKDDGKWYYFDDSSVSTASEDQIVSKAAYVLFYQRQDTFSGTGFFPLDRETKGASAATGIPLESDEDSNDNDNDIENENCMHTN
UniProt Q93009, sequence (Q93009 whole entry, looked up): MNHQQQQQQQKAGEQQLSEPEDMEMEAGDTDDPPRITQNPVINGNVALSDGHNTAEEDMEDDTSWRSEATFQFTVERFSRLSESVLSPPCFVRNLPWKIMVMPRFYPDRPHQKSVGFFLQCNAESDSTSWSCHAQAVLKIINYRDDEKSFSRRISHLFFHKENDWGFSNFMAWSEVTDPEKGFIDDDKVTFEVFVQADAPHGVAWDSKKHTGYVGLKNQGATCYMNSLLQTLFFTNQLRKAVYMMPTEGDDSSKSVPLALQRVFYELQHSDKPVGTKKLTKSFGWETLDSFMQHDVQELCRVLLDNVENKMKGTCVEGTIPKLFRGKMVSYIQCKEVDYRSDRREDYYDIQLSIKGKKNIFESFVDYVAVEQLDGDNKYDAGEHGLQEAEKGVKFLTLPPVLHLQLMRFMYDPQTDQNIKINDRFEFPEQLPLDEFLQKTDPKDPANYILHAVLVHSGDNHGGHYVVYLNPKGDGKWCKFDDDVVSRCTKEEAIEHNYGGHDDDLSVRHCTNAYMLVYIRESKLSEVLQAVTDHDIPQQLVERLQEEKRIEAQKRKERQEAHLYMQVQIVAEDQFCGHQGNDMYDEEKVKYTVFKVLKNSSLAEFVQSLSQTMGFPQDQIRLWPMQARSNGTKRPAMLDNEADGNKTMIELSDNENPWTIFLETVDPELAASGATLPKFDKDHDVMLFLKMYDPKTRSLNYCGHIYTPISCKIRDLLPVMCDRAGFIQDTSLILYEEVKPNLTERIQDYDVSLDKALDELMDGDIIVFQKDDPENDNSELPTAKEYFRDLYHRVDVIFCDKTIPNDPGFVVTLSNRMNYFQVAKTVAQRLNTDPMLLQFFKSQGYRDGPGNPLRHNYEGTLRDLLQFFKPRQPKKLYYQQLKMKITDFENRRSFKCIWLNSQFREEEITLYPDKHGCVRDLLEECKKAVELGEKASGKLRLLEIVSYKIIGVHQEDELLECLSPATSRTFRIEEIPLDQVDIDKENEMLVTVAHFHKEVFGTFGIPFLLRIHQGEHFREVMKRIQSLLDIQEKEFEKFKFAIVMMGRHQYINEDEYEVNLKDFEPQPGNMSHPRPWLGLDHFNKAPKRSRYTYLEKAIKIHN
UniProt Q92560, sequence (Q92560 whole entry): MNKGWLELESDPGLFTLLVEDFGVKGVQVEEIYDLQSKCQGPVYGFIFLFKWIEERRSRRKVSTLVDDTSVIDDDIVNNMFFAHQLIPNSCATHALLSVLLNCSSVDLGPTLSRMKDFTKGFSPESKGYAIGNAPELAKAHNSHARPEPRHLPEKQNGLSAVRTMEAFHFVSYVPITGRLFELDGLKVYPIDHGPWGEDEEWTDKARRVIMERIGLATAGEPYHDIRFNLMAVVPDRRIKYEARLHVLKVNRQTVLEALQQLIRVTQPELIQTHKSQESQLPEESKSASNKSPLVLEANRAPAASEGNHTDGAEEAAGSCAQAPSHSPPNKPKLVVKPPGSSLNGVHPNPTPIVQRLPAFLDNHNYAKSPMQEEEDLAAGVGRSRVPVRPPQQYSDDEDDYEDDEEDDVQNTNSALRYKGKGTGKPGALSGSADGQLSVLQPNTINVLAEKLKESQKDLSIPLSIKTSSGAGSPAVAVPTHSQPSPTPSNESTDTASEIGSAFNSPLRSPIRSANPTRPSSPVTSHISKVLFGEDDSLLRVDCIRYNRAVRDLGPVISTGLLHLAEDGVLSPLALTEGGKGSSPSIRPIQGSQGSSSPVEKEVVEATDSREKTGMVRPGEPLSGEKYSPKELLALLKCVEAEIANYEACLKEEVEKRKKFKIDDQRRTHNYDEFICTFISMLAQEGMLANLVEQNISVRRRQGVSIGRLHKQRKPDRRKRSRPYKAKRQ
UniProt P15374, sequence (P15374 whole entry): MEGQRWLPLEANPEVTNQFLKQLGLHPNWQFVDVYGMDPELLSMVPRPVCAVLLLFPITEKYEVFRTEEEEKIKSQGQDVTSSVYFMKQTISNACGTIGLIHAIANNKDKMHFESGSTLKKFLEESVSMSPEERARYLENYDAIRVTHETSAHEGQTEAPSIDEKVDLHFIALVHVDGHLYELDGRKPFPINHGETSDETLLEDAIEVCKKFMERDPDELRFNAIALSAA

USP16 (UniProt Q9Y5T5) and USP9X (UniProt Q93008) are within 0.2 log units of each other in “log2 ratio of Biotin-Ahx-Ub-VS probe labelling” value (shortened to “log2 ratio”): -0.253 for the first, -0.125 for the second.

UniProt Q8TE49 and USP24 (UniProt Q9UPU5) are within 0.2 log units of each other in “log2 ratio” value: -0.531 for the first, -0.346 for the second.

USP4 (UniProt Q13107) and USP22 (UniProt Q9UPT9) are within 0.2 log units of each other in “log2 ratio” value: -0.162 for the first, -0.16 for the second.

UniProt O00507 and COPS5 (UniProt Q92905) are within 0.2 log units of each other in “log2 ratio” value: -0.0912 for the first, -0.232 for the second.

VCPIP1 (UniProt Q96JH7) and OTUD6B (UniProt Q8N6M0) are within 0.2 log units of each other in “log2 ratio” value: -0.276 for the first, -0.29 for the second.

Compared with USP28 (UniProt Q96RU2), USP47 (UniProt Q96K76) is higher in “log2 ratio” value: -0.446 for the first, -0.205 for the second.

Going from USP36 (UniProt Q9P275) to ALG13 (UniProt Q9NP73), the “log2 ratio” value rises from -0.148 to 0.189.

FAM105A (UniProt Q9NUU6) and EIF3H (UniProt O15372) are within 0.2 log units of each other in “log2 ratio” value: -0.0106 for the first, -0.0951 for the second.

USP10 (UniProt Q14694) and OTUD5 (UniProt Q96G74) are within 0.2 log units of each other in “log2 ratio” value: -0.045 for the first, -0.0756 for the second.

Compared with USP48 (UniProt Q86UV5), USP34 (UniProt Q70CQ2) is lower in “log2 ratio” value: 0.01 for the first, -0.194 for the second.

USP7 (UniProt Q93009) and USP39 (UniProt Q53GS9) are within 0.2 log units of each other in “log2 ratio” value: -0.307 for the first, -0.194 for the second.

Compared with UCHL3 (UniProt P15374), BAP1 (UniProt Q92560) is lower in “log2 ratio” value: 0.117 for the first, -0.654 for the second.

USP19 (UniProt O94966) and UniProt O00487 are within 0.2 log units of each other in “log2 ratio” value: -0.198 for the first, -0.179 for the second.

Going from USP5 (UniProt P45974) to UniProt Q5T2D3, the “log2 ratio” value rises from -0.319 to -0.0205.

Going from USP15 (UniProt Q9Y4E8) to USP46 (UniProt P62068), the “log2 ratio” value rises from -0.268 to 0.045.

First: UniProt Q9UGI0
Sequence (Q9UGI0 whole entry): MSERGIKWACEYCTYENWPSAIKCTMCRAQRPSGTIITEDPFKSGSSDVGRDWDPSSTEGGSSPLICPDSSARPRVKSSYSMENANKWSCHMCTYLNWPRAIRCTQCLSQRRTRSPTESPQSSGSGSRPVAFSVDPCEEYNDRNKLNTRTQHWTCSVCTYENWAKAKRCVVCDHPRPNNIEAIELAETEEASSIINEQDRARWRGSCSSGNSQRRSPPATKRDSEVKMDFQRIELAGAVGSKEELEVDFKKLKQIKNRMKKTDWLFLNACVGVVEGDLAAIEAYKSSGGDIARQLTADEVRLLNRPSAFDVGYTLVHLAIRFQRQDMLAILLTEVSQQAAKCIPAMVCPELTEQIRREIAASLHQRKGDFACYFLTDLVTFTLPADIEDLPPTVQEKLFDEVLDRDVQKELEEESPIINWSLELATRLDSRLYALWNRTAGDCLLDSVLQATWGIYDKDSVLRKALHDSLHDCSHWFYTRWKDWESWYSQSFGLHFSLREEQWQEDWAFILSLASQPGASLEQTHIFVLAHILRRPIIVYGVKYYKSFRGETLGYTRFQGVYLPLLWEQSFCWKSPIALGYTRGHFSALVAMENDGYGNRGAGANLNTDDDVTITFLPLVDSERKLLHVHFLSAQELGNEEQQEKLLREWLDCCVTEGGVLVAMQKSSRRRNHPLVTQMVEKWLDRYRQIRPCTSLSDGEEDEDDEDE
Second: USP25 (UniProt Q9UHP3)
The “log2 ratio” value of the first is higher: -0.0131 for the first, -0.502 for the second.

USP8 (UniProt P40818) and USP42 (UniProt Q9H9J4) are within 0.2 log units of each other in “log2 ratio” value: -0.0528 for the first, -0.0349 for the second.

First: OTUB1 (UniProt Q96FW1)
Second: UniProt P51784
The “log2 ratio” value of the first is higher: 0.0718 for the first, -0.304 for the second.

PRPF8 (UniProt Q6P2Q9) and YOD1 (UniProt Q5VVQ6) are within 0.2 log units of each other in “log2 ratio” value: 0.0738 for the first, -0.0299 for the second.

First: UCHL5 (UniProt Q9Y5K5)
UniProt Q9Y5K5, sequence (Q9Y5K5 whole entry): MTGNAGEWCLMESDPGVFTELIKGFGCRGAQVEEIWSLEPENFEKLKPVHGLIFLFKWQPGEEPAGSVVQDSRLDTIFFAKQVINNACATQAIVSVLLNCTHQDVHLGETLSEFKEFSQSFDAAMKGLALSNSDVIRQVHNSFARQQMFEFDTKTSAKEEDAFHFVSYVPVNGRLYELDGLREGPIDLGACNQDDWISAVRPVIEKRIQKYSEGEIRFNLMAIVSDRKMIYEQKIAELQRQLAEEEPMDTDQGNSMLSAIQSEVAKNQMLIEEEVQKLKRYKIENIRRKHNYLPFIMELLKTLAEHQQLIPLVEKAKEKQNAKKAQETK
Second: USP14 (UniProt P54578)
The “log2 ratio” value of the first is higher: -0.00772 for the first, -0.411 for the second.
